# In article PMC7862700, “An all-to-all approach to the identification of sequence-specific readers for epigenetic DNA modifications on cytosine”:
# What was measured:
# Assay in all cases: DAPPL (digital affinity profiling via proximity ligation, sequencing); 10 mM Tris-HCl pH 7.5, 50 mM NaCl, 1 mM DTT, 4% glycerol, room temperature, 30 min; GST-TFs on glutathione beads, 16-mer random dsDNA library, 0.1% formaldehyde crosslink after washing; high values mean tight binding
# FLI1 = molecular target: T1, FLI1 (Homo sapiens, UniProt Q01543 1-452); conditions: protein: recombinant; tags: N-terminal GST; dsDNA, one strand shown
# T1 sequence: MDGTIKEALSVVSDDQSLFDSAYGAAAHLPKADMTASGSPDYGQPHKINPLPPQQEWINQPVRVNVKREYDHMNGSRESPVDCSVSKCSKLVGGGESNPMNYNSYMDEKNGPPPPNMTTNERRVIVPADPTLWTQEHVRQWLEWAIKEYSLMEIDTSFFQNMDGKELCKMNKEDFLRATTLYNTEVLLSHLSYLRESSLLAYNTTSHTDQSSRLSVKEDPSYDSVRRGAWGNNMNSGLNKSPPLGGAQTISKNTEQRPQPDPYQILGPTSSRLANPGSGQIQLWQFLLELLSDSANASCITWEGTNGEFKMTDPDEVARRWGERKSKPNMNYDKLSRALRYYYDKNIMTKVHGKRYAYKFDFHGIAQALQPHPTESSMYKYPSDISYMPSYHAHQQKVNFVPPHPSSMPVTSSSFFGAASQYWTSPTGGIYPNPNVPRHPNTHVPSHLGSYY
# Method in brief: (§1)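 A tag-only sample was pooled with DNA-barcoded human transcription factors that had been expressed in yeast as GST fusions and captured on glutathione beads. The pools were incubated for 30 min at room temperature with 200 nmole of a random double-stranded 16-mer DNA library in Tris/NaCl/DTT/glycerol buffer, then washed, crosslinked with 0.1% formaldehyde, proximity-ligated (BsaI/T4 ligase, 1 h, 37 °C), PCR-amplified and sequenced on an Illumina NextSeq500. Binding signal is each hexamer's read frequency for a factor divided by its frequency for the tag-only sample.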
# ELK1 = molecular target: T2, ELK1 (Homo sapiens, UniProt P19419 1-428); conditions: protein: recombinant; tags: N-terminal GST; dsDNA, one strand shown
# T2 sequence: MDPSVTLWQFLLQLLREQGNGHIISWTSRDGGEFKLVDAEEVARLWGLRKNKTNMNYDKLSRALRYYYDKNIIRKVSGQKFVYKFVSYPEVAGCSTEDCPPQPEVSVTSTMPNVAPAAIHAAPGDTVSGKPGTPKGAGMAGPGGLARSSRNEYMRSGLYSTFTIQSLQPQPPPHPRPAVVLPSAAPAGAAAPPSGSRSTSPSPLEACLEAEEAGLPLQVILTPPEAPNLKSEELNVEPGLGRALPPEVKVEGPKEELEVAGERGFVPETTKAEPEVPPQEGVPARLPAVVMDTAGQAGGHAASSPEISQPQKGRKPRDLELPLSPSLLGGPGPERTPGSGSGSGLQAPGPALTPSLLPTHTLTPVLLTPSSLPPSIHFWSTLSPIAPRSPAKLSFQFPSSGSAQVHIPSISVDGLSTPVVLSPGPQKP
# Method in brief: as §1
# GABPA = molecular target: T3, GABPA (Homo sapiens, UniProt Q06546 1-454); conditions: protein: recombinant; tags: N-terminal GST; dsDNA, one strand shown
# T3 sequence: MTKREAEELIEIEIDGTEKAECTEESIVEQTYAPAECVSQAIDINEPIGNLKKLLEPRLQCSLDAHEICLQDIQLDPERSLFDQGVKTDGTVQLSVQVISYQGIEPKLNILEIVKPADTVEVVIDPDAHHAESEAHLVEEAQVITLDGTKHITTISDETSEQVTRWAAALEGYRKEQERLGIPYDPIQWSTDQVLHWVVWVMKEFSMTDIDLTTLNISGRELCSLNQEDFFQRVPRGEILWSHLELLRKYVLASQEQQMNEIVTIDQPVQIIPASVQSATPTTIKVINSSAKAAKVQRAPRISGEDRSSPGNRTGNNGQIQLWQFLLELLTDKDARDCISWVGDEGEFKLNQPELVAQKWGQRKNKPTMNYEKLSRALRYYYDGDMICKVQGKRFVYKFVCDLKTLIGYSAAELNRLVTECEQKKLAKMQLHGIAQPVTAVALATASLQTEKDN
# Method in brief: as §1
# ERG = molecular target: T4, ERG (Homo sapiens, UniProt P11308 1-479); conditions: protein: recombinant; tags: N-terminal GST; dsDNA, one strand shown
# T4 sequence: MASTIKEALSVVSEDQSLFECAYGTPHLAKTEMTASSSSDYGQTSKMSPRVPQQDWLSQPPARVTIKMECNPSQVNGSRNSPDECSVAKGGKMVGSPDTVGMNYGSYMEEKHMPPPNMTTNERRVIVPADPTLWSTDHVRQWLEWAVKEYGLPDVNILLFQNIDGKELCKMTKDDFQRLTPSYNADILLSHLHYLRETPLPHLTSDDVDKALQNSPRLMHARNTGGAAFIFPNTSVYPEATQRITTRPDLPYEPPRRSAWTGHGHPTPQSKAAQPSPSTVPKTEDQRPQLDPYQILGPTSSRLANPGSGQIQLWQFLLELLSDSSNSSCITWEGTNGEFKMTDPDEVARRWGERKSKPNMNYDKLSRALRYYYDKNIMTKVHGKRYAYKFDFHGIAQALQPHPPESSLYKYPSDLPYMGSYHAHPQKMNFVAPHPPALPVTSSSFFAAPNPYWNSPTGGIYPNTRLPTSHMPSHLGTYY
# Method in brief: as §1
# ELF1 = ELF1 (Homo sapiens, UniProt P32519 1-619); conditions: protein: recombinant; tags: N-terminal GST; dsDNA, one strand shown
# ELF1, sequence (P32519 whole entry): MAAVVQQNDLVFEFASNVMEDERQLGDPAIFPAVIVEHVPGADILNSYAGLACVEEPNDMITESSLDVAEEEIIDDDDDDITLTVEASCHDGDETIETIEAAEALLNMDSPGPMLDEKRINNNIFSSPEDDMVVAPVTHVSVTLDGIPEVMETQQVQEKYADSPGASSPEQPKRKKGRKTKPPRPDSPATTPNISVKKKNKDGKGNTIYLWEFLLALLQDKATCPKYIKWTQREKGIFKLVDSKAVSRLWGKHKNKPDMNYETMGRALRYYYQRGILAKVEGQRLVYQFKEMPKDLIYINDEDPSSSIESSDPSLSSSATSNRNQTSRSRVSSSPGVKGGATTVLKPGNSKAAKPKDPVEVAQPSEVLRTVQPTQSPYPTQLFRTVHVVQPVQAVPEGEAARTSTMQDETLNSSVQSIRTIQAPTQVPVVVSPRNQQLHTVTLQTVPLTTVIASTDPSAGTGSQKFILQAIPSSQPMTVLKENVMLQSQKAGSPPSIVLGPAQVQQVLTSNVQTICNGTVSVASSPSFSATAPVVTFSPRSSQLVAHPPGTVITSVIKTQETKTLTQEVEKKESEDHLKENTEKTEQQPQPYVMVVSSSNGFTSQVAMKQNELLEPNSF
# Method in brief: as §1
# EHF = molecular target: T5, EHF (Homo sapiens, UniProt Q9NZC4 1-300); conditions: protein: recombinant; tags: N-terminal GST; dsDNA, one strand shown
# T5 sequence: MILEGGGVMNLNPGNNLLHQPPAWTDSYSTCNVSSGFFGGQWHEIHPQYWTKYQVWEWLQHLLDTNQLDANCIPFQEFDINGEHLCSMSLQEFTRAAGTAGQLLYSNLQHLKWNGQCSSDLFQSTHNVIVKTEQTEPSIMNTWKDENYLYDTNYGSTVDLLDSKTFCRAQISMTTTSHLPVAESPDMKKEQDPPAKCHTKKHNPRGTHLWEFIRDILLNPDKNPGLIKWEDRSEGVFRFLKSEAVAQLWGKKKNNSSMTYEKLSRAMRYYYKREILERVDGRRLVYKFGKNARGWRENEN
# Method in brief: as §1
# SPIB = SPIB (Homo sapiens, UniProt Q01892 1-262); conditions: protein: recombinant; tags: N-terminal GST; dsDNA, one strand shown
# SPIB, sequence (Q01892 whole entry): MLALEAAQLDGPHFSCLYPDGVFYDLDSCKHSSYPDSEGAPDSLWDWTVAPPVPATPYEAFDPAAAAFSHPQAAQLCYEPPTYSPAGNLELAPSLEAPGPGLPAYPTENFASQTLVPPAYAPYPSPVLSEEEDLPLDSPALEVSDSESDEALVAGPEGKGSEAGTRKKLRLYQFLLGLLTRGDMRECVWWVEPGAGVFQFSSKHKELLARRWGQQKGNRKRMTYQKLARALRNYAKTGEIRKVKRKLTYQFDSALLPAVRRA
# Method in brief: as §1
# ELK3 = molecular target: T6, ELK3 (Homo sapiens, UniProt P41970 1-407); conditions: protein: recombinant; tags: N-terminal GST; dsDNA, one strand shown
# T6 sequence: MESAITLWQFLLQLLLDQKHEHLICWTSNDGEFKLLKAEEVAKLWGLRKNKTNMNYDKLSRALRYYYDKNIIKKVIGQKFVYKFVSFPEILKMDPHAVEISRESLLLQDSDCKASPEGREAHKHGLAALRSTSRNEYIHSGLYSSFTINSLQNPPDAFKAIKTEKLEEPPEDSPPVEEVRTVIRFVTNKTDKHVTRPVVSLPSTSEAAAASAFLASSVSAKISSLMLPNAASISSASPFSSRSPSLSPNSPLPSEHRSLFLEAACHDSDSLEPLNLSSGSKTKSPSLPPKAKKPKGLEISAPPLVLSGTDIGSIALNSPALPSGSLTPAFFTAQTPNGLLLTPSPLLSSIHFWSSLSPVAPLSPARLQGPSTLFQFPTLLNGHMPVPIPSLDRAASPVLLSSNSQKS
# Method in brief: as §1
# FEV = molecular target: T7, FEV (Homo sapiens, UniProt Q99581 1-238); conditions: protein: recombinant; tags: N-terminal GST; dsDNA, one strand shown
# T7 sequence: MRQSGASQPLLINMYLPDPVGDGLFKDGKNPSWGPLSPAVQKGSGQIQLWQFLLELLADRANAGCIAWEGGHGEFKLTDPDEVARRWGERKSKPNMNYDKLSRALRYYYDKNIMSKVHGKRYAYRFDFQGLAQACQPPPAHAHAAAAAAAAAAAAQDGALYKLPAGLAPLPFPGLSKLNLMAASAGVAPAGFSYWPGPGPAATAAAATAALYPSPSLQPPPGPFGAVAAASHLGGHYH
# Method in brief: as §1
# ETV5 = ETV5 (Homo sapiens, UniProt P41161 1-510); conditions: protein: recombinant; tags: N-terminal GST; dsDNA, one strand shown
# ETV5, sequence (P41161 whole entry): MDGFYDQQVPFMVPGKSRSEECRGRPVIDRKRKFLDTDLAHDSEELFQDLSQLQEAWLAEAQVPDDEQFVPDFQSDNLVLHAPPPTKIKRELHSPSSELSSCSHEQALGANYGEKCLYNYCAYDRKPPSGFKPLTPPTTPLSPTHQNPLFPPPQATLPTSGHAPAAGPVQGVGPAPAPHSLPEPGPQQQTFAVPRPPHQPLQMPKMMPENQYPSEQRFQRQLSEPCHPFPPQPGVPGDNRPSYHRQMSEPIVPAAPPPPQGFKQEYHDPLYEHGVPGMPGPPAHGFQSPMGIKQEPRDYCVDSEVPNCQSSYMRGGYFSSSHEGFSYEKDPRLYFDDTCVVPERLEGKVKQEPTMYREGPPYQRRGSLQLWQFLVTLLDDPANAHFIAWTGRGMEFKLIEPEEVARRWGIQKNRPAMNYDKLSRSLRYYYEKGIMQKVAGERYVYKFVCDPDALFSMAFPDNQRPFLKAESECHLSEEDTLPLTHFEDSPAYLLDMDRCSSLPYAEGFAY
# Method in brief: as §1
# HSF1 = HSF1 (Homo sapiens, UniProt Q00613 1-529); conditions: protein: recombinant; tags: N-terminal GST; chain copies: 3; dsDNA, one strand shown
# HSF1, sequence (Q00613 whole entry): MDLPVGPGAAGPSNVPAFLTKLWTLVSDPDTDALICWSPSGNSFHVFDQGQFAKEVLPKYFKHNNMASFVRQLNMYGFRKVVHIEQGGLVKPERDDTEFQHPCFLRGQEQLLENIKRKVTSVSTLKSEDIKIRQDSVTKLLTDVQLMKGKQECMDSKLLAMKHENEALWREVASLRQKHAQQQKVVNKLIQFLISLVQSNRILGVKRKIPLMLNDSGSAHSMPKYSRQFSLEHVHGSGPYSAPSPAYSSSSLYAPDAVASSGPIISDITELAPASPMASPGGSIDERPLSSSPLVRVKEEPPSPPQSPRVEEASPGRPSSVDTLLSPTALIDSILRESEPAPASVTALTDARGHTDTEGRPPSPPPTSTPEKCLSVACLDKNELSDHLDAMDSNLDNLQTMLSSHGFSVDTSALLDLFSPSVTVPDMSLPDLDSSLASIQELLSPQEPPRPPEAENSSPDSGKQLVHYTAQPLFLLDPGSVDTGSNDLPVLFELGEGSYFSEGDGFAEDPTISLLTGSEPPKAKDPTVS
# Method in brief: as §1
# ELF4 = ELF4 (Homo sapiens, UniProt Q99607 1-663); conditions: protein: recombinant; tags: N-terminal GST; dsDNA, one strand shown
# ELF4, sequence (Q99607 whole entry): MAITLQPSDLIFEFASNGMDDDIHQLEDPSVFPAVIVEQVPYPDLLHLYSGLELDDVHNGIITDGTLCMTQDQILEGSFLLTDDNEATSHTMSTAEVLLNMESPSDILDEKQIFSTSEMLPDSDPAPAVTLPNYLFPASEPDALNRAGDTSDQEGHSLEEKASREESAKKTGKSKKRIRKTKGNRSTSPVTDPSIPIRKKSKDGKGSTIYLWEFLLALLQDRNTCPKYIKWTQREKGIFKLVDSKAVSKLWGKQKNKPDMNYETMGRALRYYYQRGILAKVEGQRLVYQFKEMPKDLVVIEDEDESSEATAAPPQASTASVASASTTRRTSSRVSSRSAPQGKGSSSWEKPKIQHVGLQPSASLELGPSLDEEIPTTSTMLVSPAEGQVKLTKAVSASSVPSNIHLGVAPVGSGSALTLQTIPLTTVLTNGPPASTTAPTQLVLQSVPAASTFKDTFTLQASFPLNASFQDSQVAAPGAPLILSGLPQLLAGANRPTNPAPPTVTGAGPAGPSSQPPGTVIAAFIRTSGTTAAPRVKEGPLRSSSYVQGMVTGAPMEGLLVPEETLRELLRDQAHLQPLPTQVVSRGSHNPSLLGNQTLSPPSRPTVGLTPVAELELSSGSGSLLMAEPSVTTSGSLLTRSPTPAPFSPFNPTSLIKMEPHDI
# Method in brief: as §1
# ELK4 = molecular target: T8, ELK4 (Homo sapiens, UniProt P28324-2 1-405); conditions: protein: recombinant; tags: N-terminal GST; dsDNA, one strand shown
# T8 sequence: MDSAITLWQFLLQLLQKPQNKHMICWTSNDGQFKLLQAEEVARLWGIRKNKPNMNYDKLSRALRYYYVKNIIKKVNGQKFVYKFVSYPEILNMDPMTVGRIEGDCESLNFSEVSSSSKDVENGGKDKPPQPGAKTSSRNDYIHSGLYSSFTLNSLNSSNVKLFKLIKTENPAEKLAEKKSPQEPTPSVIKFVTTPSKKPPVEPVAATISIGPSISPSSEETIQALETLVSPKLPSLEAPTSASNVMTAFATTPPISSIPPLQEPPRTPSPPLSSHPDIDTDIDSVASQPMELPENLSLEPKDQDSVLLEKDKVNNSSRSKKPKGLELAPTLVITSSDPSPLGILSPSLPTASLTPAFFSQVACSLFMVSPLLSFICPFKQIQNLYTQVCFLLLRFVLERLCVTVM
# Method in brief: as §1
# ETV2 = molecular target: T9, ETV2 (Homo sapiens, UniProt O00321 1-342); conditions: protein: recombinant; tags: N-terminal GST; dsDNA, one strand shown
# T9 sequence: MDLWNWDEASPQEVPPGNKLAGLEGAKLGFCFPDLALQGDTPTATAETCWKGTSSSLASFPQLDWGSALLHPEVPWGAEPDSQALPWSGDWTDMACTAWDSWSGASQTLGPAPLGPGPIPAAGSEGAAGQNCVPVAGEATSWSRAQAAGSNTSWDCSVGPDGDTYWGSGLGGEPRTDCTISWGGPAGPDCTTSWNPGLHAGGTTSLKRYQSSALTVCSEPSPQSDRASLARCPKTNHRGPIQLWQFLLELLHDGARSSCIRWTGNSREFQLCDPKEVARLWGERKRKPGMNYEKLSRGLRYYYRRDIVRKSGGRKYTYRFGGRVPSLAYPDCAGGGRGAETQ
# Method in brief: as §1
# ELF3 = molecular target: T10, ELF3 (Homo sapiens, UniProt P78545 1-371); conditions: protein: recombinant; tags: N-terminal GST; dsDNA, one strand shown
# T10 sequence: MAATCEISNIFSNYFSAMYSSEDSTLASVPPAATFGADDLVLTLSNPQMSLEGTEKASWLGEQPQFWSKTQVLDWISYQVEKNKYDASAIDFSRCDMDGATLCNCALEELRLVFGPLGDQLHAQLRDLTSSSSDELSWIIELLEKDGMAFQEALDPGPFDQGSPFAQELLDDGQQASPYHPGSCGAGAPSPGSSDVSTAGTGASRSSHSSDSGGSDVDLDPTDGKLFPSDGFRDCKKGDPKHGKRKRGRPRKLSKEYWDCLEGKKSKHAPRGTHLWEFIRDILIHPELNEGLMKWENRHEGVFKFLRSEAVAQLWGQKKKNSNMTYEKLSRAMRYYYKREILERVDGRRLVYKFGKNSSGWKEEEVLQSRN
# Method in brief: as §1
# CRX = CRX (Homo sapiens, UniProt O43186 1-299); conditions: protein: recombinant; tags: N-terminal GST; dsDNA, one strand shown
# CRX, sequence (O43186 whole entry): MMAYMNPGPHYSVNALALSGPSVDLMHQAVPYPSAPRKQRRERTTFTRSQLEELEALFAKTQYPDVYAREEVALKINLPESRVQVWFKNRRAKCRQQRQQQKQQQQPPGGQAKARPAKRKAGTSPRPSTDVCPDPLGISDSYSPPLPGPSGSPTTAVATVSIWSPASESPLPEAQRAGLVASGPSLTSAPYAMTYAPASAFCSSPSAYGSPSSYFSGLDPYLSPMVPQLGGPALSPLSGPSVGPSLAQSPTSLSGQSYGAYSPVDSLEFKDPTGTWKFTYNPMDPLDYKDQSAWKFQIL
# Method in brief: as §1
# ETV1 = ETV1 (Homo sapiens, UniProt P50549 1-477); conditions: protein: recombinant; tags: N-terminal GST; dsDNA, one strand shown
# ETV1, sequence (P50549 whole entry): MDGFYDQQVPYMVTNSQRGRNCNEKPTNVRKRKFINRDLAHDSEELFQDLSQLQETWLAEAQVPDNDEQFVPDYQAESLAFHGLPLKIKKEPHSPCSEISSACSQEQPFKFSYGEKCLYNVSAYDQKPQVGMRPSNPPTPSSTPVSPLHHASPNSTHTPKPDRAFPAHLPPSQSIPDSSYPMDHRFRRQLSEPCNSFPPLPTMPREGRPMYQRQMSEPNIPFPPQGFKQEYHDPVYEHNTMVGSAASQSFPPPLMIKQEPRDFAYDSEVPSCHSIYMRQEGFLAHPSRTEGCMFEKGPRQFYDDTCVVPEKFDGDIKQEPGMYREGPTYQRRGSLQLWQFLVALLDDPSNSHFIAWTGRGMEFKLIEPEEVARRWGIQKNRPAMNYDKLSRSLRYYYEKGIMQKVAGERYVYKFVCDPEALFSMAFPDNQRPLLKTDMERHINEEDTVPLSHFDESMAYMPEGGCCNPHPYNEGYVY
# Method in brief: as §1
# SPI1 = SPI1 (Homo sapiens, UniProt P17947 1-270); conditions: protein: recombinant; tags: N-terminal GST; dsDNA, one strand shown
# Method in brief: as §1
Sequence,binding signal (FLI1),binding signal (ELK1),binding signal (GABPA),binding signal (ERG),binding signal (ELF1),binding signal (EHF),binding signal (SPIB),binding signal (ELK3),binding signal (FEV),binding signal (ETV5),binding signal (HSF1),binding signal (ELF4),binding signal (ELK4),binding signal (ETV2),binding signal (ELF3),binding signal (CRX),binding signal (ETV1),binding signal (SPI1)
AATCCA,"1.09 fold enrichment (6-mer frequency, TF over GST control)","1.07 fold enrichment (6-mer frequency, TF over GST control)","1.09 fold enrichment (6-mer frequency, TF over GST control)","1.1 fold enrichment (6-mer frequency, TF over GST control)","1.09 fold enrichment (6-mer frequency, TF over GST control)","1.07 fold enrichment (6-mer frequency, TF over GST control)","1.12 fold enrichment (6-mer frequency, TF over GST control)","1.07 fold enrichment (6-mer frequency, TF over GST control)","1.11 fold enrichment (6-mer frequency, TF over GST control)","1.07 fold enrichment (6-mer frequency, TF over GST control)","1.78 fold enrichment (6-mer frequency, TF over GST control)","1.12 fold enrichment (6-mer frequency, TF over GST control)","1.18 fold enrichment (6-mer frequency, TF over GST control)","1.03 fold enrichment (6-mer frequency, TF over GST control)","1.1 fold enrichment (6-mer frequency, TF over GST control)","2.33 fold enrichment (6-mer frequency, TF over GST control)","1.12 fold enrichment (6-mer frequency, TF over GST control)",
TGCAAA,"1.13 fold enrichment (6-mer frequency, TF over GST control)","1.11 fold enrichment (6-mer frequency, TF over GST control)","1.07 fold enrichment (6-mer frequency, TF over GST control)","1.14 fold enrichment (6-mer frequency, TF over GST control)","1.19 fold enrichment (6-mer frequency, TF over GST control)","1.16 fold enrichment (6-mer frequency, TF over GST control)","1.12 fold enrichment (6-mer frequency, TF over GST control)","1.14 fold enrichment (6-mer frequency, TF over GST control)","1.12 fold enrichment (6-mer frequency, TF over GST control)","1.09 fold enrichment (6-mer frequency, TF over GST control)","1.06 fold enrichment (6-mer frequency, TF over GST control)","1.13 fold enrichment (6-mer frequency, TF over GST control)","1.14 fold enrichment (6-mer frequency, TF over GST control)","1.08 fold enrichment (6-mer frequency, TF over GST control)","1.2 fold enrichment (6-mer frequency, TF over GST control)","1.01 fold enrichment (6-mer frequency, TF over GST control)","1.14 fold enrichment (6-mer frequency, TF over GST control)","1.14 fold enrichment (6-mer frequency, TF over GST control)"
